According to PubChem BioAssay AID1159580 (chemical genetic matrix, 2015):
Several values for one entry are separate records, joined by “and”; a condition that tells them apart may be missing. Identical values can stand only once. In all, about 5,500 compounds went through this assay and about 2,000 (36%) were called active. Not shown: some 18% with an inconclusive outcome. No stated cut-off is given here; in the data, active means normalized growth mostly below about 0.91 (no sharp cut-off); inconclusive means no clear call, values can overlap the other calls; inactive means mostly above about 0.92. The list shows a part of the results.

Assay: chemical genetic growth profiling, strain panel (AID 1159580);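 further: tested at 20 µM; growth read once vehicle control cultures reached saturation at 30 °C; 1 = growth at the plate median or of vehicle wells; lower values mean less growth of the strain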
Settings: S. cerevisiae deletion strains, growth OD
[1] = locus YHR030C, strain SLT2, hits give low values
[2] = locus YHR079C, strain IRE1, hits give low values
[3] = locus YJL095W, strain BCK1, hits give low values
[4] = locus YJR066W, strain TOR1, hits give low values
[5] = locus YLR113W, strain HOG1, hits give low values
[6] = locus YNL183C, strain NPR1, hits give low values
[7] = locus YOR231W, strain MKK1, hits give low values
[8] = locus YPL256C, strain CLN2, hits give low values

Measured: normalized growth

NCC[C@@H](O)C(=O)N[C@@H]1C[C@H](N)[C@@H](O[C@H]2O[C@H](CN)[C@@H](O)[C@H](O)[C@H]2O)[C@H](O)[C@H]1O[C@H]1O[C@H](CO)[C@@H](O)[C@H](N)C1O (some centres undefined)
inactive: locus YAL013W, strain DEP1, hits give low values 0.974 | locus YAL021C, strain ccr4, hits give low values 1.02 | locus YAL026C, strain drs2, hits give low values 1.02 | locus YAL030W, strain snc1, hits give low values 1.04 | locus YBL061C, strain skt5, hits give low values 1.03 | locus YBR009C, strain hhf1, hits give low values 1.03 | locus YBR021W, strain FUR4, hits give low values 0.96 | locus YBR023C, strain chs3, hits give low values 1.04 | locus YBR171W, strain sec66, hits give low values 1.04 | locus YBR229C, strain ROT2, hits give low values 0.999 | locus YBR231C, strain swc5, hits give low values 1.04 | locus YBR279W, strain paf1, hits give low values 1.03 | locus YCL011C, strain gbp2, hits give low values 1.03 | locus YCL016C, strain dcc1, hits give low values 1.04 | locus YCL029C, strain bik1, hits give low values 1.02 | locus YCL061C, strain MRC1, hits give low values 1.02 | locus YCL069W, strain vba3, hits give low values 1.04 | locus YCR088W, strain abp1, hits give low values 1.03 | locus YDL005C, strain med2, hits give low values 1.04 | locus YDL035C, strain GPR1, hits give low values 0.986 | locus YDL040C, strain nat1, hits give low values 1.04 | locus YDL074C, strain BRE1, hits give low values 0.983 | locus YDL101C, strain DUN1, hits give low values 0.999 | locus YDL185W, strain tfp1, hits give low values 1.02 | locus YDL192W, strain arf1, hits give low values 1.01 | locus YDR001C, strain nth1, hits give low values 1.02 | locus YDR069C, strain doa4, hits give low values 1.03 | locus YDR101C, strain arx1, hits give low values 0.998 | locus YDR137W, strain rgp1, hits give low values 1.04 | locus YDR159W, strain sac3, hits give low values 1.05 | locus YDR162C, strain NBP2, hits give low values 1.01 | locus YDR195W, strain ref2 1.08 | locus YDR297W, strain sur2, hits give low values 1.03 | locus YDR318W, strain mcm21, hits give low values 1.01 | locus YDR334W, strain swr1, hits give low values 1.01 | locus YDR335W, strain msn5, hits give low values 1.04 | locus YDR388W, hits give low values 1.01 | locus YDR392W, strain spt3, hits give low values 1.06 | locus YDR502C, strain sam2, hits give low values 1.01 | locus YEL003W, strain gim4, hits give low values 1.03 | locus YEL037C, strain rad23, hits give low values 1.03 | locus YEL061C, strain CIN8 (second series), hits give low values 1.04 | locus YEL061C, strain CIN8, hits give low values 1 | locus YER015W, strain faa2, hits give low values 1.03 | locus YER016W, strain bim1, hits give low values 1 | locus YER110C, hits give low values 1.03 | locus YER111C, strain swi4, hits give low values 1.03 | locus YER155C, strain BEM2 (second series), hits give low values 1.02 | locus YER155C, strain BEM2, hits give low values 1.01 | locus YER167W, strain BCK2, hits give low values 0.986 | locus YFR010W, strain ubp6, hits give low values 1.05 | locus YGL078C, strain dbp3, hits give low values 1 | locus YGL086W, strain mad1, hits give low values 1 | locus YGL167C, strain pmr1, hits give low values 1.03 | locus YGL173C, strain kem1, hits give low values 1.04 | locus YGL227W, strain vid30, hits give low values 1.05 | locus YGL240W, strain doc1, hits give low values 1.01 | locus YGL248W, strain PDE1, hits give low values 0.999 | locus YGL253W, strain hxk2, hits give low values 1.02 | locus YGR078C, strain PAC10, hits give low values 0.997 | locus YGR135W, strain pre9, hits give low values 0.988 | locus YGR252W, strain gcn5, hits give low values 0.944 | locus YHR013C, strain ard1, hits give low values 1.04 | locus YHR027C, strain rpn1, hits give low values 1.03 | [1] 1.01 and 1.02 | locus YHR079C, strain IRE1 (second series), hits give low values 1.02 | [2] 1.03 | locus YHR094C, strain hxt1, hits give low values 1.03 | locus YHR129C, strain ARP1, hits give low values 1.01 | locus YHR142W, strain chs7, hits give low values 1.06 | locus YHR200W, strain rpn10, hits give low values 1.02 | locus YIL066C, strain RNR3, hits give low values 1 | locus YIL073C, strain SPO22, hits give low values 1.19 | locus YIL125W, strain kgd1, hits give low values 1.01 | locus YIR030C, strain dcg1, hits give low values 1.03 | locus YJL092W, strain hpr5, hits give low values 1.03 | locus YJL095W, strain BCK1 (second series), hits give low values 1 | [3] 0.999 and 1.02 | locus YJL115W, strain asf1, hits give low values 1.04 | locus YJL129C, strain trk1, hits give low values 1.07 | locus YJL134W, strain LCB3, hits give low values 1.01 | locus YJL154C, strain vps35, hits give low values 1.03 | locus YJL164C, strain tpk1, hits give low values 1.01 | locus YJL166W, strain qcr8, hits give low values 1.03 | locus YJL168C, strain set2, hits give low values 1.01 | locus YJL187C, strain SWE1 (second series), hits give low values 0.999 | locus YJL187C, strain SWE1, hits give low values 1.03 | locus YJR043C, strain POL32, hits give low values 0.983 | [4] 0.975 | locus YJR075W, strain HOC1, hits give low values 0.995 | locus YKL009W, strain mrt4, hits give low values 1.02 | locus YKL068W, hits give low values 1.01 | locus YKL085W, strain MDH1 (second series), hits give low values 1.01 | locus YKL085W, strain MDH1, hits give low values 1.01 | locus YKL160W, strain elf1, hits give low values 1.01 | locus YKR001C, strain vps1, hits give low values 1.01 | locus YKR026C, strain gcn3, hits give low values 1.07 | locus YKR091W, strain srl3, hits give low values 1.01 | locus YLL001W, strain dnm1, hits give low values 1.02 | locus YLL026W, hits give low values 1.01 | locus YLL041C, strain sdh2, hits give low values 1.03 | locus YLR027C, strain aat2, hits give low values 1.02 | locus YLR039C, strain RIC1, hits give low values 1.04 | locus YLR058C, strain SHM2, hits give low values 1.01 | locus YLR102C, strain apc9, hits give low values 1.01 | [5] 1.03 | locus YLR221C, strain rsa3, hits give low values 1.01 | locus YLR258W, strain gsy2, hits give low values 1.02 | locus YLR262C, strain YPT6 (second series), hits give low values 1.03 | locus YLR262C, strain YPT6, hits give low values 1.04 | locus YLR268W, strain sec22, hits give low values 1.04 | locus YLR320W, strain mms22, hits give low values 1.03 | locus YLR330W, strain CHS5, hits give low values 1.01 | locus YLR342W, strain FKS1 (second series), hits give low values 0.966 | locus YLR342W, strain FKS1, hits give low values 1.03 | locus YLR357W, strain rsc2, hits give low values 1.09 | locus YLR370C, strain arc18, hits give low values 1.03 | locus YLR371W, strain rom2, hits give low values 1.01 | locus YLR384C, strain iki3, hits give low values 1.03 | locus YLR418C, strain cdc73, hits give low values 1.01 | locus YML016C, strain PPZ1, hits give low values 1.01 | locus YML032C, strain rad52, hits give low values 1.01 | locus YML120C, strain ndi1, hits give low values 1.02 | locus YML124C, strain tub3, hits give low values 1.01 | locus YMR058W, strain fet3, hits give low values 1.04 | locus YMR078C, strain ctf18, hits give low values 1.02 | locus YMR125W, strain sto1, hits give low values 1.06 | locus YMR129W, hits give low values 1.03 | locus YMR205C, strain PFK2, hits give low values 1.05 | locus YMR223W, strain ubp8, hits give low values 1.01 | locus YMR231W, strain pep5, hits give low values 1.03 | locus YMR263W, strain SAP30, hits give low values 1 | locus YMR307W, strain GAS1, hits give low values 0.921 | locus YNL067W, strain RPL9B, hits give low values 0.992 | locus YNL071W, strain lat1, hits give low values 1.02 | locus YNL153C, strain GIM3, hits give low values 0.996 | [6] 0.952 | locus YNL209W, strain ssb2, hits give low values 1.02 | locus YNL233W, strain BNI4, hits give low values 1.02 | locus YNL248C, strain rpa49, hits give low values 0.984 | locus YNL250W, strain rad50, hits give low values 1.01 | locus YNL271C, strain bni1, hits give low values 1.02 | locus YNL298W, strain CLA4, hits give low values 1.02 | locus YNL307C, strain MCK1, hits give low values 1.02 | locus YNL322C, strain KRE1 (second series), hits give low values 1.04 | locus YNL322C, strain KRE1, hits give low values 1.01 | locus YNR049C, strain mso1, hits give low values 1.03 | locus YNR052C, strain pop2, hits give low values 1.02 | locus YOL006C, strain TOP1, hits give low values 0.932 | locus YOL012C, strain htz1 0.906 | locus YOL147C, strain pex11, hits give low values 1.02 | locus YOR001W, strain rrp6, hits give low values 1.05 | locus YOR061W, strain CKA2, hits give low values 1.01 | locus YOR069W, strain VPS5, hits give low values 1.01 | locus YOR070C, strain gyp1, hits give low values 1.03 | locus YOR080W, strain dia2, hits give low values 1.05 | locus YOR083W, strain WHI5, hits give low values 1.02 | locus YOR106W, strain vam3, hits give low values 1.04 | locus YOR136W, strain idh2, hits give low values 1.02 | locus YOR144C, strain elg1, hits give low values 1.02 | locus YOR184W, strain ser1, hits give low values 1.03 | [7] 1 | locus YOR265W, strain rbl2, hits give low values 1.04 | locus YOR270C, strain vph1, hits give low values 1.05 | locus YOR290C, strain snf2, hits give low values 1.04 | locus YOR316C, strain cot1, hits give low values 1.02 | locus YPL051W, strain arl3, hits give low values 1.02 | locus YPL078C, strain atp4, hits give low values 1.03 | locus YPL106C, strain sse1, hits give low values 1.07 | locus YPL240C, strain hsp82, hits give low values 1.02 | [8] 1.04 | locus YPR119W, strain clb2, hits give low values 1.01 | locus YPR141C, strain kar3, hits give low values 1.01 | locus YPR163C, strain tif3, hits give low values 1.02 | locus YPR167C, strain met16, hits give low values 1.02 | strain wtn01, hits give low values 1.01

NC(=O)CC[C@H](N)C(=O)O
inactive: [1] 0.98 | [2] 0.977 | [3] 0.965 | [4] 0.941 | [5] 0.976 | [6] 0.954 | [7] 0.98 | [8] 0.972
